According to PubChem BioAssay AID1159580 (chemical genetic matrix, 2015):
Several values for one entry are separate records, joined by “and”; a condition that tells them apart may be missing. Equal values may be shown once. Among all 5,500 compounds or so, about 2,000 (36%) were called active. Not shown: some 18% with an inconclusive outcome. No stated cut-off is given here; in the data, active means normalized growth mostly below about 0.91 (no sharp cut-off); inconclusive means no clear call, values can overlap the other calls; inactive means mostly above about 0.92. This is one part of the list.

Experiment: chemical genetic growth profiling, strain panel (AID 1159580);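 further: tested at 20 µM; growth read once vehicle control cultures reached saturation at 30 °C; 1 = growth at the plate median or of vehicle wells; lower values mean less growth of the strain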
Details: S. cerevisiae deletion strains, growth OD

Measured: normalized growth

Nc1ccc(S(=O)(=O)NC(=O)c2ccccc2)cc1
inactive: locus YAL013W, strain DEP1, active compounds read low 1.01 | locus YAL021C, strain ccr4, active compounds read low 0.985 | locus YAL026C, strain drs2, active compounds read low 1 | locus YAL030W, strain snc1, active compounds read low 1.01 | locus YBL061C, strain skt5, active compounds read low 0.99 | locus YBR009C, strain hhf1, active compounds read low 0.959 | locus YBR021W, strain FUR4, active compounds read low 1.04 | locus YBR023C, strain chs3, active compounds read low 0.995 | locus YBR171W, strain sec66, active compounds read low 0.992 | locus YBR229C, strain ROT2, active compounds read low 1.01 | locus YBR231C, strain swc5, active compounds read low 0.992 | locus YBR279W, strain paf1, active compounds read low 0.985 | locus YCL011C, strain gbp2, active compounds read low 1 | locus YCL016C, strain dcc1, active compounds read low 1.01 | locus YCL029C, strain bik1, active compounds read low 1.02 | locus YCL061C, strain MRC1, active compounds read low 0.979 | locus YCL069W, strain vba3, active compounds read low 0.968 | locus YCR088W, strain abp1, active compounds read low 0.978 | locus YDL005C, strain med2, active compounds read low 0.992 | locus YDL035C, strain GPR1, active compounds read low 1.01 | locus YDL040C, strain nat1, active compounds read low 0.998 | locus YDL074C, strain BRE1, active compounds read low 1.01 | locus YDL101C, strain DUN1, active compounds read low 1.01 | locus YDL134C, strain PPH21, active compounds read low 1.02 | locus YDL185W, strain tfp1, active compounds read low 0.999 | locus YDL192W, strain arf1, active compounds read low 1.02 | locus YDR001C, strain nth1, active compounds read low 0.975 | locus YDR069C, strain doa4, active compounds read low 0.973 | locus YDR101C, strain arx1, active compounds read low 1.02 | locus YDR137W, strain rgp1, active compounds read low 0.959 | locus YDR159W, strain sac3, active compounds read low 0.948 | locus YDR162C, strain NBP2, active compounds read low 1 | locus YDR195W, strain ref2 0.957 | locus YDR297W, strain sur2, active compounds read low 0.997 | locus YDR318W, strain mcm21, active compounds read low 1.03 | locus YDR334W, strain swr1, active compounds read low 0.934 | locus YDR335W, strain msn5, active compounds read low 0.985 | locus YDR388W, active compounds read low 1.02 | locus YDR392W, strain spt3, active compounds read low 1.01 | locus YDR502C, strain sam2, active compounds read low 1.03 | locus YEL003W, strain gim4, active compounds read low 0.99 | locus YEL037C, strain rad23, active compounds read low 0.988 | locus YEL061C, strain CIN8 (second series), active compounds read low 0.993 | locus YEL061C, strain CIN8, active compounds read low 1.01 | locus YER015W, strain faa2, active compounds read low 0.998 | locus YER016W, strain bim1, active compounds read low 0.974 | locus YER110C, active compounds read low 1.03 | locus YER111C, strain swi4, active compounds read low 1.01 | locus YER155C, strain BEM2 (second series), active compounds read low 1.02 | locus YER155C, strain BEM2, active compounds read low 1.01 | locus YER167W, strain BCK2, active compounds read low 1 | locus YFR010W, strain ubp6, active compounds read low 0.951 | locus YGL078C, strain dbp3, active compounds read low 1.02 | locus YGL086W, strain mad1, active compounds read low 1.01 | locus YGL167C, strain pmr1, active compounds read low 0.964 | locus YGL173C, strain kem1, active compounds read low 0.986 | locus YGL227W, strain vid30, active compounds read low 0.967 | locus YGL240W, strain doc1, active compounds read low 0.998 | locus YGL248W, strain PDE1, active compounds read low 1 | locus YGL253W, strain hxk2, active compounds read low 0.989 | locus YGR135W, strain pre9, active compounds read low 1.02 | locus YGR252W, strain gcn5, active compounds read low 0.997 | locus YHR013C, strain ard1, active compounds read low 0.98 | locus YHR027C, strain rpn1, active compounds read low 0.993 | locus YHR030C, strain SLT2, active compounds read low 1.01 and 0.995 | locus YHR079C, strain IRE1 (second series), active compounds read low 1.01 | locus YHR079C, strain IRE1, active compounds read low 0.98 | locus YHR094C, strain hxt1, active compounds read low 1.01 | locus YHR129C, strain ARP1, active compounds read low 0.996 | locus YHR142W, strain chs7, active compounds read low 0.997 | locus YHR200W, strain rpn10, active compounds read low 1.02 | locus YIL066C, strain RNR3, active compounds read low 1.01 | locus YIL073C, strain SPO22, active compounds read low 1.06 | locus YIL125W, strain kgd1, active compounds read low 1.01 | locus YIR030C, strain dcg1, active compounds read low 1.02 | locus YJL092W, strain hpr5, active compounds read low 0.993 | locus YJL095W, strain BCK1 (second series), active compounds read low 0.996 | locus YJL095W, strain BCK1, active compounds read low 0.994 and 0.999 | locus YJL115W, strain asf1, active compounds read low 0.999 | locus YJL129C, strain trk1, active compounds read low 0.983 | locus YJL134W, strain LCB3, active compounds read low 1.01 | locus YJL154C, strain vps35, active compounds read low 0.99 | locus YJL164C, strain tpk1, active compounds read low 0.979 | locus YJL166W, strain qcr8, active compounds read low 0.983 | locus YJL168C, strain set2, active compounds read low 1.01 | locus YJL187C, strain SWE1 (second series), active compounds read low 1.01 | locus YJL187C, strain SWE1, active compounds read low 0.992 | locus YJR043C, strain POL32, active compounds read low 1.01
